Assay results taken from PubChem BioAssay (EPA / NIEHS).
Activity calls are given as the source filed them. The calls were made as follows: active = hit-call score of the fitted dose curve at least 0.9, where 1 is the maximum; inactive = score below 0.9.

Experiments:
[1] = read-out: urokinase plasminogen activator (uPA), PLAU (gene 5328); test: BSK_KF3CT_uPA: BioMAP Diversity Plus: KF3CT Assay for urokinase plasminogen activator (uPA) Biomarker Activity (AID 2283075); conditions: primary human keratinocytes with fibroblasts; actives raise or lower the signal
Method in brief: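 Human keratinocyte plus foreskin fibroblast primary co-culture exposed to chemical for 24 h. uPA levels were quantified by ELISA, and activity was fitted bidirectionally against a DMSO negative-control baseline.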

CD40, CD40 (gene 958) [2] = test: BSK_LPS_CD40: BioMAP Diversity Plus: LPS Assay for CD40 Biomarker Activity (AID 2283076); conditions: primary human HUVEC with PBMC; actives raise or lower the signal
Method in brief: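 ELISA readout of CD40 in HUVEC/PBMC co-culture (BSK_LPS system), 24 h post-dosing; bidirectional curve fit, DMSO baseline; parallel SRB total-protein staining for cytotoxicity.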

[3] = read-out: E-selectin (Homo sapiens) (UniProt P16581); test: BSK_LPS_Eselectin: BioMAP Diversity Plus: LPS Assay for Eselectin Biomarker Activity (AID 2283077); conditions: primary human HUVEC with PBMC; actives raise or lower the signal
Method in brief: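 ELISA readout of E-selectin, 24 h post-dose, HUVEC + PBMC co-culture (LPS system). Gain or loss of signal vs DMSO baseline, bidirectional fit.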

[4] = read-out: Interleukin-8 (IL8), CXCL8 (gene 3576); test: BSK_LPS_IL8: BioMAP Diversity Plus: LPS Assay for Interleukin-8 (IL8) Biomarker Activity (AID 2283078); conditions: primary human HUVEC with PBMC; actives raise or lower the signal
Method in brief: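 HUVEC + PBMC co-culture, LPS-activated; test chemicals dosed, IL-8 read by ELISA at 24 h. Bidirectional curve fit vs DMSO baseline (gain or loss of signal).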

[5] = BSK_LPS_SRB: Viability Assessment in the BioMAP Diversity Plus: LPS Assay (AID 2283079); conditions: primary human HUVEC with PBMC;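 also: total protein by sulforhodamine B absorbance as a cytotoxicity measure; measured one day after compound addition; fitted in both directions against DMSO so loss or gain of signal counts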
Method in brief: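 HUVEC + PBMC co-culture, LPS-stimulated; compound 24 h. 10% TCA fix, 0.1% SRB stain, A560. Bidirectional fit vs DMSO.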

[6] = read-out: Interleukin-1 alpha (IL1a), IL1A (gene 3552); test: BSK_LPS_IL1a: BioMAP Diversity Plus: LPS Assay for Interleukin-1 alpha (IL1a) Biomarker Activity (AID 2283080); conditions: primary human HUVEC with PBMC; actives raise or lower the signal
Method in brief: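 HUVEC/PBMC co-culture, LPS system; 24 h after dosing; IL-1a by ELISA; gain or loss of signal fitted bidirectionally vs DMSO baseline.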

[7] = read-out: Monocyte Chemoattractant Protein-1 (MCP1), CCL2 (gene 6347); test: BSK_LPS_MCP1: BioMAP Diversity Plus: LPS Assay for Monocyte Chemoattractant Protein-1 (MCP1) Biomarker Activity (AID 2283081); conditions: primary human HUVEC with PBMC; actives raise or lower the signal;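 as to AC50: secreted MCP-1 protein quantified by ELISA in culture supernatant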
Method in brief: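 ELISA read-out of MCP-1 after 24 h chemical dosing of a human umbilical vein endothelial cell/peripheral blood mononuclear cell co-culture stimulated with LPS. Gain or loss of signal fitted relative to DMSO controls.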

[8] = BSK_LPS_PGE2: BioMAP Diversity Plus: LPS Assay for Prostaglandin E2 (PGE2) Biomarker Activity (AID 2283082); conditions: primary human HUVEC with PBMC; actives raise or lower the signal;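 as to AC50: secreted prostaglandin E2 measured by ELISA in LPS-stimulated co-culture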
Method in brief: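 HUVEC plus human PBMC co-culture stimulated with LPS; secreted PGE2 quantified by ELISA 24 h after chemical dosing. Activity fitted bidirectionally against DMSO baseline; parallel SRB staining (0.1% SRB after 10% TCA fixation, 560 nm) flags overt cytotoxicity.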

[9] = read-out: Macrophage colony-stimulating factor (MCSF), CSF1 (gene 1435); test: BSK_LPS_MCSF: BioMAP Diversity Plus: LPS Assay for Macrophage colony-stimulating factor (MCSF) Biomarker Activity (AID 2283083); conditions: primary human HUVEC with PBMC; actives raise or lower the signal
Method in brief: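 HUVEC + PBMC co-culture (human primary), 24 h post-dose; M-CSF by ELISA; gain/loss of signal fitted bidirectionally vs DMSO baseline.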

[10] = read-out: Tissue Factor, F3 (gene 2152); test: BSK_LPS_TissueFactor: BioMAP Diversity Plus: LPS Assay for Tissue Factor Biomarker Activity (AID 2283084); conditions: primary human HUVEC with PBMC; actives raise or lower the signal
Method in brief: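 HUVEC/PBMC co-culture, LPS-activated; CD142 ELISA read 24 h post-dose; bidirectional curve fit vs DMSO negative control.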

[11] = read-out: Tumor necrosis factor (Homo sapiens) (UniProt P01375); test: BSK_LPS_TNFa: BioMAP Diversity Plus: LPS Assay for Tumour Necrosis Factor alpha (TNFa) Biomarker Activity (AID 2283085); conditions: primary human HUVEC with PBMC; actives raise or lower the signal
Method in brief: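 Human umbilical vein endothelial cells co-cultured with PBMC and stimulated with LPS. TNFa was measured by ELISA 24 h after chemical dosing, fitted bidirectionally relative to DMSO.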

[12] = read-out: Vascular cell adhesion molecule 1 (VCAM1), VCAM1 (gene 7412); test: BSK_LPS_VCAM1: BioMAP Diversity Plus: LPS Assay for Vascular cell adhesion molecule 1 (VCAM1) Biomarker Activity (AID 2283086); conditions: primary human HUVEC with PBMC; actives raise or lower the signal
Method in brief: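 Human umbilical vein endothelial cells co-cultured with PBMC and stimulated with LPS; VCAM-1 measured by ELISA 24 h after dosing. Bidirectional curve fitting against DMSO baseline; cytotoxicity tracked in parallel by SRB total-protein staining.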

CD38, CD38 (gene 952) = test: BSK_SAg_CD38: BioMAP Diversity Plus: SAg Assay for CD38 Biomarker Activity (AID 2283087); conditions: primary human HUVEC with PBMC; actives raise or lower the signal
Method in brief: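 Human HUVEC plus PBMC co-culture stimulated with superantigen; CD38 measured by ELISA 24 h after chemical dosing. Fluorescence read-out, bidirectional fit against DMSO; cytotoxicity tracked in parallel by SRB and Alamar Blue.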

CD40, CD40 (gene 958) [13] = test: BSK_SAg_CD40: BioMAP Diversity Plus: SAg Assay for CD40 Biomarker Activity (AID 2283088); conditions: primary human HUVEC with PBMC; actives raise or lower the signal
Method in brief: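 HUVEC/PBMC co-culture, 24 h post-dose; CD40 by ELISA, fluorescence intensity; bidirectional fit vs DMSO negative control.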

CD69, CD69 (gene 969) = test: BSK_SAg_CD69: BioMAP Diversity Plus: SAg Assay for CD69 Biomarker Activity (AID 2283089); conditions: primary human HUVEC with PBMC; actives raise or lower the signal;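 as to AC50: cell surface CD69 protein quantified by ELISA with fluorescence detection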
Method in brief: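 Values derive from bidirectional fitting relative to DMSO vehicle. Cells: umbilical vein endothelium plus peripheral blood mononuclear cells, treated 24 h before fluorescent ELISA for CD69.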

[14] = read-out: Monocyte Chemoattractant Protein-1 (MCP1), CCL2 (gene 6347); test: BSK_SAg_MCP1: BioMAP Diversity Plus: SAg Assay for Monocyte Chemoattractant Protein-1 (MCP1) Biomarker Activity (AID 2283090); conditions: primary human HUVEC with PBMC; actives raise or lower the signal
Method in brief: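 MCP-1 levels in the endothelial–PBMC SAg co-culture were quantified by ELISA at 24 h post-dosing; both increases and decreases versus DMSO scored. Cytotoxicity monitored by SRB total protein in parallel cultures.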

[15] = read-out: E-selectin (Homo sapiens) (UniProt P16581); test: BSK_SAg_Eselectin: BioMAP Diversity Plus: SAg Assay for Eselectin Biomarker Activity (AID 2283091); conditions: primary human HUVEC with PBMC; actives raise or lower the signal
Method in brief: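 E-selectin ELISA readout at 24 h post-dosing in human umbilical vein endothelial cell/PBMC co-culture; gain or loss of signal fitted relative to DMSO baseline.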

[16] = read-out: Monokine induced gamma interferon (MIG), CXCL9 (gene 4283); test: BSK_SAg_MIG: BioMAP Diversity Plus: SAg Assay for Monokine induced gamma interferon (MIG) Biomarker Activity (AID 2283092); conditions: primary human HUVEC with PBMC; actives raise or lower the signal
Method in brief: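 Values reflect bidirectional fitting of ELISA-measured MIG against DMSO vehicle, taken 24 h after dosing of a co-culture of human umbilical vein endothelial cells and peripheral blood mononuclear cells.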

[17] = BSK_SAg_PBMCCytotoxicity: PBMC Cytotoxicity Assessment in the BioMAP Diversity Plus: SAg Assay (AID 2283093); conditions: primary human HUVEC with PBMC;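 also: PBMC viability measured as Alamar Blue reduction fluorescence at 546/580 nm; fitted both ways against DMSO so a hit may be loss or gain of signal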;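 as to AC50: PBMC superantigen activated with SEB plus TSST-1 one hour after compound addition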
Method in brief: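 Human umbilical vein endothelial cells co-cultured with PBMC; PBMC (75,000/well) pre-treated with compound 1 h, then activated with SEB and TSST-1 (20 ng/mL final each) for 90 h. Alamar Blue added 6 h, fluorescence 546/580 nm; bidirectional fit versus DMSO.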

[18] = read-out: Interleukin-8 (IL8), CXCL8 (gene 3576); test: BSK_SAg_IL8: BioMAP Diversity Plus: SAg Assay for Interleukin-8 (IL8) Biomarker Activity (AID 2283094); conditions: primary human HUVEC with PBMC; actives raise or lower the signal
Method in brief: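 Human umbilical vein endothelial cells co-cultured with PBMC, stimulated with superantigen; IL-8 measured by ELISA 24 h after chemical dosing. Bidirectional fitting versus DMSO; SRB staining in parallel cultures tracks cytotoxicity.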

Chain of Tumor necrosis factor (Homo sapiens) (P01375 whole entry, looked up): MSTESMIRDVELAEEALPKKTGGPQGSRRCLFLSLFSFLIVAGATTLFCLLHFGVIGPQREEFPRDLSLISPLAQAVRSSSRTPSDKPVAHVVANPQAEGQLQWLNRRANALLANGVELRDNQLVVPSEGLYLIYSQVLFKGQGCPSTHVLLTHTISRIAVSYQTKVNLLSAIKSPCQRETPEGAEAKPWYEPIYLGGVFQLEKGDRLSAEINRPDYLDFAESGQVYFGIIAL
Chain of E-selectin (Homo sapiens) (P16581 whole entry, looked up): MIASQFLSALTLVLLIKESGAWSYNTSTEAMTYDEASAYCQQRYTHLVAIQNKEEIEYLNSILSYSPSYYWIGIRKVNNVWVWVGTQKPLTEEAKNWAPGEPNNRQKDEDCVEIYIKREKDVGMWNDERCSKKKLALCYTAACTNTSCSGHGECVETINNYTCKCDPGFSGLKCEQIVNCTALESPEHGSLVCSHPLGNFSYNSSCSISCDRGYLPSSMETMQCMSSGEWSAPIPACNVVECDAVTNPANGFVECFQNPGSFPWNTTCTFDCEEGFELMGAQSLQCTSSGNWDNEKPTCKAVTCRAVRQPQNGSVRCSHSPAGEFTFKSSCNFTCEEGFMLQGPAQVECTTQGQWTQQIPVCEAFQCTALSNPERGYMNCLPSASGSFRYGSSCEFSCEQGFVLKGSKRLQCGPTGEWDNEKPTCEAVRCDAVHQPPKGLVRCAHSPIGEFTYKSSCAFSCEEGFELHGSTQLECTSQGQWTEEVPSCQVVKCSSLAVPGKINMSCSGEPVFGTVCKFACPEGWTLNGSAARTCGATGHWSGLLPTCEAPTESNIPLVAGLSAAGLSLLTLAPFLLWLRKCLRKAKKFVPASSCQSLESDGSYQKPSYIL

O=S(=O)(C(Cl)(Cl)Cl)C(Cl)(Cl)Cl
AC50 [1]: 3.52 µM (active)
AC50 (CD40, CD40 (gene 958) [2]): 1.51 µM (active)
AC50 [3]: 2.4 µM (active)
AC50 [4]: 2.88 µM (active)
AC50 [5]: 5.31 µM (active)
AC50 [6]: 1.6 µM (active)
AC50 [7]: 4.15 µM (active)
outcome [8]: inactive
AC50 [9]: 1.83 µM (active)
AC50 [10]: 3.21 µM (active)
outcome [11]: inactive
AC50 [12]: 2.28 µM (active)
AC50 (CD38, CD38 (gene 952)): 2.64 µM (active)
AC50 (CD40, CD40 (gene 958) [13]): 2.74 µM (active)
AC50 (CD69, CD69 (gene 969)): 3.57 µM (active)
AC50 [14]: 4.17 µM (active)
AC50 [15]: 3.13 µM (active)
AC50 [16]: 7.79 µM (active)
AC50 [17]: 2.3 µM (active)
AC50 [18]: 1.79 µM (active)

Oc1cc(Cl)c(Cl)cc1Cl
outcome [1]: inactive
AC50 (CD40, CD40 (gene 958) [2]): 14.1 µM (active)
AC50 [3]: 34.1 µM (active)
AC50 [4]: 32.3 µM (active)
AC50 [5]: 25.7 µM (active)
AC50 [6]: 32.6 µM (active)
AC50 [7]: 30.2 µM (active)
outcome [8]: inactive
AC50 [9]: 20 µM (active)
outcome [10]: inactive
outcome [11]: inactive
AC50 [12]: 32 µM (active)
AC50 (CD38, CD38 (gene 952)): 26.8 µM (active)
AC50 (CD40, CD40 (gene 958) [13]): 24.8 µM (active)
AC50 (CD69, CD69 (gene 969)): 20 µM (active)
AC50 [14]: 32.2 µM (active)
AC50 [15]: 26.5 µM (active)
outcome [16]: inactive
outcome [17]: inactive
AC50 [18]: 31.1 µM (active)

OCCCCO
outcome [1]: inactive
outcome (CD40, CD40 (gene 958) [2]): inactive
outcome [3]: inactive
outcome [4]: inactive
outcome [5]: inactive
outcome [6]: inactive
outcome [7]: inactive
outcome [8]: inactive
outcome [9]: inactive
outcome [10]: inactive
outcome [11]: inactive
outcome [12]: inactive
outcome (CD38, CD38 (gene 952)): inactive
outcome (CD40, CD40 (gene 958) [13]): inactive
outcome (CD69, CD69 (gene 969)): inactive
outcome [14]: inactive
outcome [15]: inactive
outcome [16]: inactive
outcome [17]: inactive
outcome [18]: inactive

CCOP(=O)(OCC)SCCSCC
outcome [1]: inactive
outcome (CD40, CD40 (gene 958) [2]): inactive
outcome [3]: inactive
outcome [4]: inactive
outcome [5]: inactive
outcome [6]: inactive
outcome [7]: inactive
outcome [8]: inactive
outcome [9]: inactive
outcome [10]: inactive
outcome [11]: inactive
outcome [12]: inactive
outcome (CD38, CD38 (gene 952)): inactive
outcome (CD40, CD40 (gene 958) [13]): inactive
outcome (CD69, CD69 (gene 969)): inactive
outcome [14]: inactive
outcome [15]: inactive
outcome [16]: inactive
outcome [17]: inactive
outcome [18]: inactive

Cc1ccc2nc3sc(=O)sc3nc2c1
outcome [1]: inactive
AC50 (CD40, CD40 (gene 958) [2]): 4.27 µM (active)
AC50 [3]: 8.18 µM (active)
outcome [4]: inactive
AC50 [5]: 3.67 µM (active)
AC50 [6]: 7.83 µM (active)
AC50 [7]: 6.93 µM (active)
AC50 [8]: 1.2 µM (active)
outcome [9]: inactive
outcome [10]: inactive
outcome [11]: inactive
AC50 [12]: 7.61 µM (active)
AC50 (CD38, CD38 (gene 952)): 6.68 µM (active)
AC50 (CD40, CD40 (gene 958) [13]): 6.41 µM (active)
outcome (CD69, CD69 (gene 969)): inactive
outcome [14]: inactive
AC50 [15]: 8.11 µM (active)
outcome [16]: inactive
outcome [17]: inactive
outcome [18]: inactive

COCC(=O)N(c1c(C)cccc1C)[C@H](C)C(=O)OC
outcome [1]: inactive
outcome (CD40, CD40 (gene 958) [2]): inactive
outcome [3]: inactive
outcome [4]: inactive
outcome [5]: inactive
outcome [6]: inactive
outcome [7]: inactive
outcome [8]: inactive
outcome [9]: inactive
outcome [10]: inactive
outcome [11]: inactive
outcome [12]: inactive
outcome (CD38, CD38 (gene 952)): inactive
outcome (CD40, CD40 (gene 958) [13]): inactive
outcome (CD69, CD69 (gene 969)): inactive
outcome [14]: inactive
outcome [15]: inactive
outcome [16]: inactive
outcome [17]: inactive
outcome [18]: inactive
